# Reference: PubChem BioAssay
# Active and inactive are the calls of the source.
# Key:
# [1] = anti-His antibody binders, primary screen, artefact control for SMM control protein annotation, biochemical, small-molecule microarray, 635 nm fluorescence (AID 1128); settings: anti-His Alexa647 antibody binding, higher = more signal;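 note: score merges feature fluorescence with signal-to-noise for each printed compound spot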
# [2] = test system: Human papillomavirus type 1a E7 protein (residues 1-88); assay: HPV1a E7 small-molecule binders, primary screen, biochemical, small-molecule microarray, residues 1-88, 635 nm (AID 1129); settings: small-molecule microarray binding, fluorescence 635 nm; higher = more signal
# [3] = molecular target: Focal adhesion kinase 1 (Homo sapiens) (UniProt Q05397); assay: small-molecule microarray binders of FAK, primary screen, biochemical, 635/667 nm fluorescence, BSA, DTT (AID 1130); settings: PTK2 binding, 635 nm fluorescence, higher = more signal;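 note: composite of spot emission at 667 nm and signal to noise over triplicate slides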
# Chain of Focal adhesion kinase 1 (Homo sapiens) (Q05397 whole entry, looked up): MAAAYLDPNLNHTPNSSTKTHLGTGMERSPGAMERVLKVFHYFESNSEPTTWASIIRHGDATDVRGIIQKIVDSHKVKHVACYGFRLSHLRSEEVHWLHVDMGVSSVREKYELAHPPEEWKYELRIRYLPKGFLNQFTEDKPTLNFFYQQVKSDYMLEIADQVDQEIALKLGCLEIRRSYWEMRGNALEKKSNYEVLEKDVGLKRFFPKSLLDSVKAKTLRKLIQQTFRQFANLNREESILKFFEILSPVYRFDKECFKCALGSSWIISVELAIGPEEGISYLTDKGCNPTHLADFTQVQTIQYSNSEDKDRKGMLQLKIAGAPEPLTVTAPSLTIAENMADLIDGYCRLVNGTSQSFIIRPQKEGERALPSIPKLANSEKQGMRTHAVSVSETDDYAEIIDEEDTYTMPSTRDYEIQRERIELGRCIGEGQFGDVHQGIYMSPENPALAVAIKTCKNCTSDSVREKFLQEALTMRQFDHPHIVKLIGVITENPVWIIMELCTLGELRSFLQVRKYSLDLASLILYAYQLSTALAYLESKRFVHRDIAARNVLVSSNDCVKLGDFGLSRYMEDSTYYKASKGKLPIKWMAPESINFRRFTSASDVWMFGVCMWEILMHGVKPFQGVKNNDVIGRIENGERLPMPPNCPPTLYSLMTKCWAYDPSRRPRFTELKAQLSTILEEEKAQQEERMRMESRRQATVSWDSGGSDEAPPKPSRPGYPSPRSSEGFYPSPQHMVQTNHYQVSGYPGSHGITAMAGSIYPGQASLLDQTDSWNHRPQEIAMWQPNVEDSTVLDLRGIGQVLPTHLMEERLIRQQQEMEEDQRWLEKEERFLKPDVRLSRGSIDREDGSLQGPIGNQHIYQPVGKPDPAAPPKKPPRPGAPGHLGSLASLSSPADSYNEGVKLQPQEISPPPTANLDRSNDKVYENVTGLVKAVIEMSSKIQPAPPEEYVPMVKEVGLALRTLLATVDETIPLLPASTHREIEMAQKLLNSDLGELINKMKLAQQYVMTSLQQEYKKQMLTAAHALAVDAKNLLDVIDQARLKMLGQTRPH
# [4] = test system: Fibrinogen (Alexa647-labelled); assay: fibrinogen binders on compound microarrays, profiling panel, artefact control for SMM control-protein annotation, biochemical, small-molecule microarray, 635/667 nm fluorescence (AID 1131); settings: fibrinogen-A647 binding fluorescence, higher = more signal;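 note: z-score merges 667 nm fluorescence with per-spot signal-to-noise over triplicate slides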
# [5] = molecular target: Follistatin (Homo sapiens) (UniProt P19883); assay: follistatin binders on small-molecule microarrays, primary screen, biochemical, small-molecule microarray, 635/667 nm fluorescence (AID 1132); settings: FST binding, 635 nm fluorescence, higher = more signal
# Chain of Follistatin (Homo sapiens) (P19883 whole entry, looked up): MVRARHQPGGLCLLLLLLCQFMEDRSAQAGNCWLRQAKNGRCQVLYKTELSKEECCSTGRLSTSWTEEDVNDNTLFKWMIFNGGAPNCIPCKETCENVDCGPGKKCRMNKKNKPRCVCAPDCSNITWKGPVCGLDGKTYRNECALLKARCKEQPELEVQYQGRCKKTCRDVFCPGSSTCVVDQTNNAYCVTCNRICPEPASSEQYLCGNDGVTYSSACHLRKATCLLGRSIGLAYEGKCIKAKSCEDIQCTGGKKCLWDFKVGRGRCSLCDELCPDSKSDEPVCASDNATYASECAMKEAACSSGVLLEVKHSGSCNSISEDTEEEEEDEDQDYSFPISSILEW
# [6] = molecular target: Fibroblast growth factor 2 (Homo sapiens) (UniProt P09038); assay: FGF2 binders on small-molecule microarrays, primary screen, biochemical, small-molecule microarray, 635/667 nm fluorescence (AID 1133); settings: small-molecule microarray binding, FGF2, fluorescence 635/667; higher = more signal
# Chain of Fibroblast growth factor 2 (Homo sapiens) (P09038 whole entry, looked up): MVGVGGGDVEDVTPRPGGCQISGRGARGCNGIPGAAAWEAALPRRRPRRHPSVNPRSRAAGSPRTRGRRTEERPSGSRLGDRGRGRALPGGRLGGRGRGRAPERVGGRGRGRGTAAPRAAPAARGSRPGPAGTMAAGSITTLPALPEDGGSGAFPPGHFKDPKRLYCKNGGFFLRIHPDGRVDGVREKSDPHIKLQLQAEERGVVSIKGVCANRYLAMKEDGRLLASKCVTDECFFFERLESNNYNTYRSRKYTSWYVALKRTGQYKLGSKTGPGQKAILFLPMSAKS
# [7] = mitochondrial membrane potential change in A549 cells, profiling panel, cell-based, JC-1 fluorescence, basal, 24 h, 100 nL (AID 1138); settings: higher = more signal;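 note: A549 lung adenocarcinoma cells under basal conditions with no added stimulus; test concentration not given here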
# [8] = test system: Lefty1; assay: Lefty1 binders on small-molecule microarrays, primary screen, biochemical, small-molecule microarray, 635/667 nm fluorescence (AID 1139); settings: small-molecule microarray binding, fluorescence 635/667; higher = more signal
# [9] = test system: wheat germ agglutinin (Triticum aestivum), Alexa647-labelled; assay: wheat germ agglutinin binders on compound microarrays, profiling panel, artefact control for SMM control-protein annotation, biochemical, small-molecule microarray, 635/667 nm fluorescence (AID 1140); settings: WGA-A647 binding, 635 nm fluorescence, higher = more signal;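 note: score merges 667 nm feature emission with signal to noise over triplicate slides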
# [10] = molecular target: Luciferin 4-monooxygenase (Photinus pyralis) (UniProt P08659); assay: firefly luciferase enzyme inhibitors, primary screen, biochemical, luminescence, purified enzyme, 2006 set (AID 1141); settings: SteadyGlo luminescence, 30 min, higher = more signal, called active from +8 up or from −8 down;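 note: cell-free assay with purified firefly luciferase at 100 ng per well in PBS; test concentration not given here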
# Chain of Luciferin 4-monooxygenase (Photinus pyralis) (P08659 whole entry, looked up): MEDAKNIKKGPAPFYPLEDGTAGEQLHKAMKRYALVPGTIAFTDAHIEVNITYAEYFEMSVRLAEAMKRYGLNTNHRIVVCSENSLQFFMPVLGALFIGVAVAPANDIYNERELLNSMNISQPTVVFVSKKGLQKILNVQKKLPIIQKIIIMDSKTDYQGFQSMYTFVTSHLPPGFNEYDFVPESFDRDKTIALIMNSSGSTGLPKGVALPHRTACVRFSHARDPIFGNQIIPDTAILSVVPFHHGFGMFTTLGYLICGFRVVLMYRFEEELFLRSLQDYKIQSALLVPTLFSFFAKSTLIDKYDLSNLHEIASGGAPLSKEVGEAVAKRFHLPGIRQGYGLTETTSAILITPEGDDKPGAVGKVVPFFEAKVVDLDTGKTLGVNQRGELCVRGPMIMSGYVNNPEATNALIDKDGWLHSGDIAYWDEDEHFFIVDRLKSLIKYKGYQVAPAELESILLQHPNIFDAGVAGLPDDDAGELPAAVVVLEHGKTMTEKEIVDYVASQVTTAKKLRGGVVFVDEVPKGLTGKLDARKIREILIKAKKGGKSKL
Structure (SMILES),composite z-score [1],composite z-score [2],composite z-score [3],composite z-score [4],composite z-score [5],composite z-score [6],z-score [7],composite z-score [8],composite z-score [9],z-score [10]
CC(=O)NCCCC[C@@H]1NC(=O)[C@@H]2C[C@H](C(=O)NCc3ccc(F)cc3)[C@H](c3cccc(OCCO)c3)N2C1=O,1.6,0.308,-0.135,0.371,1.3,1.7,1.25,0.115,-0.087,-0.425 (inactive)
COc1ccc([Si](C)(C)[C@H]2[C@H](CCO)O[C@@]3(C(=O)N(Cc4ccccc4)c4ccc(N5C(=O)c6cccc7cccc5c67)cc43)[C@@H]2C)cc1,1.38,-0.333,0.209,-0.603,-0.357,-0.751,2.33,-0.297,0.641,-1.84 (inactive)
COCCOC(=O)N1C(=O)[C@@]2(c3cc(C#CC4=CCCCC4)ccc31)[C@H](C(=O)NC[C@H](O)c1ccccc1)[C@H]1C(=O)O[C@H](c3ccccc3)[C@H](c3ccccc3)N1[C@@H]2c1ccccc1OCCO,0.69,1.17,0.985,0.943,1.34,0.825,-1.49,1.09,1.09,-0.855 (inactive)
CO[C@]12C=C(Br)[C@@H](C[C@@H]1c1ccccc1)[C@@]1(CO1)C2=O,-0.22,-0.0095,-0.259,-0.0226,0.931,0.6,0.704,0.41,-0.297,-0.876 (inactive)
Cc1ccc(S(=O)(=O)N2[C@@H](c3ccccc3)C(C(=O)O)=CC[C@H]2c2ccccc2)cc1,-0.247,0.699,0.431,0.175,-0.12,-0.158,-1.38,0.0236,0.33,0.838 (inactive)
CSCC[C@@H]1NC(=O)CC=C[C@@H](C)COC(=O)[C@H](CCSC)NC(=O)CC=C[C@@H](C)COC1=O,-0.158,-0.111,-0.388,0.017,0.129,0.296,1.01,0.531,-0.725,-0.731 (inactive)
CCCC/C=C/[C@H]([C@@H](O)Cc1ccccc1)N(CC#Cc1ccccc1)Cc1ccccc1Br,0.0428,-0.462,-0.219,-0.986,-1.59,-1.37,1.03,-1.84,-0.788,-1.12 (inactive)
O=C1O[C@@H](c2ccccc2)[C@@H](c2ccccc2)N2[C@@H](c3ccc(O)cc3)[C@]3(C(=O)Nc4ccc(C#CC5(O)CCCCCC5)cc43)[C@@H](C(=O)Nc3nc4ccccc4s3)[C@H]12,1.87,1.22,0.706,0.886,1.37,1.21,-0.901,1.53,1.26,-1.4 (inactive)
O=C(NCc1ccccc1)[C@@]1(CCS(=O)(=O)c2ccccc2)COC(c2ccc(OCCCO)cc2)=N1,3.16,1.26,0.79,0.869,0.354,-0.376,0.959,-0.278,1.49,-1.42 (inactive)
COCCOC(=O)N1C(=O)[C@@]2(c3cc(C#CCNC(N)=O)ccc31)[C@H](C(=O)N1CCCCCCC1)[C@H]1C(=O)O[C@H](c3ccccc3)[C@H](c3ccccc3)N1[C@@H]2c1ccccc1OCCO,0.455,1.14,0.784,0.47,1.33,0.385,-0.751,1.21,0.835,-0.201 (inactive)
COC(=O)C1=C(C)N(Cc2ccccc2)c2c(C(=O)OC)c(C(=O)OC)c(C(=O)OC)c(=O)n2[C@@H]1c1ccccc1,-0.0074,0.436,0.39,0.437,0.321,0.528,0.813,0.27,0.292,-1.01 (inactive)
C=CCOC(=O)[C@@H]1[C@H]2C(=O)O[C@H](c3ccccc3)[C@H](c3ccccc3)N2[C@H](c2ccc(OCCOC(=O)[C@H]3C[C@H]4C(=O)N5CCC[C@H]5C(=O)N4[C@H]3c3ccc(O)cc3)cc2)[C@@]12C(=O)Nc1ccccc12,0.912,1.2,0.782,0.81,1.37,1.58,-1.47,0.872,0.93,-0.803 (inactive)
C[C@@H]1CC[C@H]2C(=O)N3[C@@H](CC[C@@H](C)[C@@H]3c3cccc(N4CCOCC4)c3)C(=O)N2[C@H]1c1cccc(N2CCOCC2)c1,0.181,0.978,0.0379,0.815,1.16,1.16,1.05,1.47,0.964,-1.23 (inactive)
Cc1ccc(S[C@]2(C(=O)NC3CC3)CC(=O)N(Cc3cc(C(F)(F)F)cc(C(F)(F)F)c3)[C@@H]2c2ccc(CO)cc2)cc1,1.79,0.489,0.389,0.182,1.2,0.411,0.232,0.821,0.31,1.22 (inactive)
COCCOC(=O)N1C(=O)[C@@]2(c3cc(C#CC4=CCCCC4)ccc31)[C@H](c1ccc(O)cc1)N1[C@H](c3ccccc3)[C@H](c3ccccc3)OC(=O)[C@H]1[C@@H]2C(=O)N1CCCCCCC1,0.31,1.15,1.45,0.694,1.23,1.22,1.99,1.12,0.576,-1.72 (inactive)
O=C1c2ccccc2[C@](Cc2ccccc2I)(C(=O)NCC(F)(F)F)[C@H](c2ccc(CO)cc2)N1Cc1ccccc1C(F)(F)F,0.722,1.22,0.857,0.351,0.678,0.381,1.67,0.108,0.479,-0.956 (inactive)
CCOC(=O)[C@H]1C/C=C/C[C@H](C(=O)OCC)C(=O)O[C@H]2[C@@H](OC)O[C@H](CO)[C@@H](OC(=O)Nc3ccc(Br)cc3)[C@@H]2OC1=O,0.441,1.21,0.361,0.708,0.623,0.376,-2.32,0.588,1.21,-1.72 (inactive)
COc1ccc([Si](C)(C)[C@H]2[C@H](CC(=O)N3Cc4ccccc4C[C@H]3CO)O[C@@]3(C(=O)N(Cc4cccc(N5CCOC5=O)c4)c4ccccc43)[C@@H]2C)cc1,1.42,0.533,0.432,-0.235,1.31,1.32,2,1.24,0.188,-0.86 (inactive)
CCOC(=O)C1=CCC(c2cccc3ccccc23)N(S(=O)(=O)c2ccc(C)cc2)C1 (stereo not given),0.206,1.17,1.02,0.928,0.825,-0.509,2.43,0.052,0.697,1.72 (inactive)
C=CC[C@]1(C(=O)OC)N=C(c2ccc(OCCCO)cc2)O[C@H]1c1ccccc1CN=[N+]=[N-],1.39,0.731,0.5,-0.268,0.286,0.172,1.22,-0.525,0.605,-4.54 (inactive)
COCCOC(=O)N1C(=O)[C@@]2(c3cc(C#CCCO)ccc31)[C@H](c1ccc(OCCO)cc1)N1[C@H](c3ccccc3)[C@H](c3ccccc3)OC(=O)[C@H]1[C@@H]2C(=O)NC[C@H](O)c1ccccc1,1.23,1.21,0.76,0.883,1.39,1.36,-1.15,1.24,0.728,-0.216 (inactive)
O=C1C2C=CC(C(O)C#Cc3ccccc3)N(Nc3ccccc3)C2C(=O)N1c1ccccc1 (stereo not given),1.1,0.356,0.0485,0.941,0.108,-0.0859,-0.136,-0.67,1.23,-0.934 (inactive)
CC(C)[Si]1(C(C)C)O[C@@H](c2ccccc2)c2cc(C3CC3)nc(-c3ccc(Oc4ccccc4)cc3)c21,-1.14,-0.889,-0.323,-0.812,-0.591,-0.192,1.55,-0.315,-1.33,-0.626 (inactive)
CCC(=O)[C@]12O[C@@]3([C@@H]4C(=O)OCC[C@@H]41)N(CC)C(C)=C(C(=O)OC)[C@@H](c1ccccc1)N3C2=O,1.41,-1.67,0.335,-0.62,0.754,0.111,-0.404,0.373,-0.0702,-0.533 (inactive)
C=CCC(OC(C)=O)[C@@H]1[C@@H](N(Cc2cc3ccccc3o2)C(=O)c2ccc(C)cc2)c2cc(OCCCO)ccc2N1C(=O)c1ccc2ccccc2n1 (stereo not given in full),-0.88,-0.593,0.178,-0.589,0.573,-0.0362,1.57,-0.114,-0.475,-1.33 (inactive)
C[N+](C)(C)CCCCNC(=O)[C@H]1C[C@H]2C(=O)NCC(=O)N2[C@H]1c1cccc(OCCO)c1,2.81,0.279,-0.0181,-0.0364,1.49,1.9,-0.776,1.71,0.399,-0.162 (inactive)
CN(C)C(=O)[C@@]1(Cc2ccccc2N=[N+]=[N-])N=C(c2ccc(OCCCO)cc2)O[C@H]1c1ccccc1CN=[N+]=[N-],2.23,1.23,1.02,0.831,1.21,0.512,2.31,0.633,1.45,-1.92 (inactive)
COCCOC(=O)N1C(=O)[C@@]2(c3cc(C#CCCO)ccc31)[C@H](c1ccc(O)cc1)N1[C@H](c3ccccc3)[C@H](c3ccccc3)OC(=O)[C@H]1[C@@H]2C(=O)Nc1nc2ccccc2s1,0.607,1.19,0.214,0.992,1.27,0.955,-2.54,1.22,0.658,0.0884 (inactive)
COCCOC(=O)N1C(=O)[C@@]2(c3cc(C#CCCO)ccc31)[C@H](C(=O)N1CCCCCCC1)[C@H]1C(=O)O[C@H](c3ccccc3)[C@H](c3ccccc3)N1[C@@H]2c1ccc(O)cc1,1.12,1.18,1.49,0.555,1.34,0.661,1.65,0.957,1.1,-0.888 (inactive)
O=C1O[C@@H](c2ccccc2)[C@@H](c2ccccc2)N2[C@@H](c3ccccc3OCCO)[C@]3(C(=O)Nc4ccc(C#CC5=CCCCC5)cc43)[C@@H](C(=O)O)[C@H]12,1.91,1.19,0.705,0.934,1.14,0.301,-2.32,0.699,1.17,-5.86 (inactive)
